Bioassay records as filed in PubChem.
An excerpt weighted towards active compounds, which were near 2.4% of everything screened.
FEN1 inh: qHTS Assay for the Inhibitors of Human Flap endonuclease 1 (FEN1) | Recombinant FEN1 flap cleavage, fluorescence, 15 min | Potency, µM (titrated, usually from 114 µM), usual class: inhibitors | 390,000 tested, 0.35% active | AID 588795, 2011; note: nearly all actives have a fitted effect of over 65% in size
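Read-out was taken twice, immediately and after 15 min, following addition of 50 nM substrate to 10 nM FEN1 that had sat with test compound for 15 min at room temperature. Curves came from a four-parameter Hill model.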
Pol kappa inh-1: qHTS for Inhibitors of Polymerase Kappa. Potency, µM (doses to about 107 µM), most hits filed as inhibitors. AID 588579, 2011. 400,000 tested, 0.53% active. purified Pol kappa, fluorescent DNA synthesis assay, 10 min
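10 nM Pol kappa was preincubated with compounds for 15 min at room temperature. Reaction started with 50 nM (final) substrate. Fluorescence read kinetically at 0 and 10 min.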
WRN inhibitor: qHTS for Inhibitors of WRN Helicase; WRN helicase unwinding, fluorescent forked duplex, kinetic; Potency, µM (titrated, usually from 114 µM), actives largely listed as inhibitors; 360,000 tested, 0.46% active; note: nearly all actives have a fitted effect of over 55% in size
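Fluorescence dequenching readout, ex 525 nm/em 598 nm, kinetic mode: forked duplex DNA (100 nM final) with adjacent fluorophore and quencher unwound by WRN (20 nM final) with 2 mM ATP. Compound preincubation 15 min, room temperature.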
Pol iota inh: qHTS for Inhibitors of Polymerase Iota; Pol iota fluorescent replication assay, 10 min; Potency, µM (top dose mostly 115 µM), actives largely listed as inhibitors; 390,000 tested, 1% active; AID 588590, 2011
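Pol iota at 10 nM preincubated 15 min with compounds at room temperature; reaction started with fluorescent substrate, 50 nM final. Fluorescence read kinetically at 0 and 10 min; buffer-only wells as negative control.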
Pol eta inh-1: qHTS for Inhibitors of Polymerase Eta | DNA polymerase eta (Homo sapiens), Q9Y253 | recombinant Pol eta, fluorescent DNA replication assay | Potency, µM (doses to about 114 µM), usual class: inhibitors | 390,000 tested, 1.2% active | AID 588591, 2011
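Pol eta at 10 nM preincubated with compounds 15 min at room temperature; reaction started with fluorescent substrate (50 nM final) and read kinetically at 0 and 10 min.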
POLB inh: qHTS Assay for Inhibitors of DNA Polymerase Beta | Pol beta primer extension/strand displacement, fluorescence kinetic | Potency, µM (series often up to 114 µM), most hits filed as inhibitors | 340,000 tested, 1.3% active
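Preincubation: enzyme (10 nM) with compound, 15 min, RT. Reaction: substrate added to 50 nM final. Reads: 0 and 10 min. Analysis: normalized, Hill fit.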
GALK inh confirm: Confirmation Assay for Inhibitors of Human Galactokinase (GALK). shares compounds with Pol eta inh-1. Potency, µM (series often up to 115 µM), actives largely listed as inhibitors. 150 tested, 70% active. AID 2015, 2009. purified GALK, Kinase-Glo ATP depletion luminescence
Target sequence (P51570 whole entry, looked up): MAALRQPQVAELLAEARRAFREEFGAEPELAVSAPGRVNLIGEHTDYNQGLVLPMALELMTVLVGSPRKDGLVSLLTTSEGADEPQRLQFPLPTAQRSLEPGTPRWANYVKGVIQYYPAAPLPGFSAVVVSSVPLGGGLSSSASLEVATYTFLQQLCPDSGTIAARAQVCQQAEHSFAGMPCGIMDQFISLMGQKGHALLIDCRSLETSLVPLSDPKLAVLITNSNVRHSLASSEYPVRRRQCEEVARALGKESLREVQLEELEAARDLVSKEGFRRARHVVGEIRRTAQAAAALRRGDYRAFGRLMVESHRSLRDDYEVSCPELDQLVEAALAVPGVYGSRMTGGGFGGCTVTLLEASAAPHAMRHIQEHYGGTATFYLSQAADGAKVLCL
GALK redox cs: Confirmatory Assay for Inhibitors of Human Galactokinase (GALK): Phenol-HRP redox assay counterscreen; shares compounds with Pol eta inh-1; Phenol red-HRP H2O2 redox cycling, absorbance 600 nm; Potency, µM (doses to about 115 µM), usual class: inhibitors; 150 tested, 40% active
HEK293 viability: Secondary Assay for Inhibitors of Human Galactokinase (GALK): HEK-293 Cell Viability Assay. HEK-293 viability, ATP luminescence (CellTiter-Glo), 24/48 h. Potency, µM (highest dose often 46.1 µM), usual class: inhibitors. shares compounds with Pol eta inh-1. AID 2547, 2010. 170 tested, 10% active
Pol kappa inh-2: qHTS for Inhibitors of Polymerase Kappa: Confirmatory Assay for Cherry-picked Compounds. Potency, µM, actives largely listed as inhibitors. AID 720501, 2013. purified Pol-kappa, fluorescent strand-displacement substrate. shares compounds with Pol eta inh-1. 920 tested, 76% active
Pol eta inh-2: qHTS for Inhibitors of Polymerase Eta: Confirmatory Assay for Cherry-picked Compounds; shares compounds with Pol eta inh-1; Pol eta primer extension, TAMRA/BHQ fluorescence, 10 min; Potency, µM, most hits filed as inhibitors; 2,600 tested, 64% active
A number is an active result; i = inactive; ? = inconclusive; nt = no result given; [ ] = another dose, or the depositor's remark. Calls come from the whole dose curve; as a rule, active = well fitted curve in the direction sought with a large enough effect; inconclusive = small, poorly fitted or top-dose-only effect, or another doubt; inactive = no such curve, though single readings can be large; an effect the other way counts as inactive or inconclusive.

SMILES	FEN1 inh	Pol kappa inh-1	WRN inhibitor	Pol iota inh	Pol eta inh-1	POLB inh	Pol eta inh-2	others
O=C(/C=C/c1ccco1)Nc1ccccc1C(=O)Nc1cccc(C(=O)O)c1	i	?	?	20µM	18µM	i	30	Pol kappa inh-2=24
CCC(CNc1cc(OC)cc2cccnc12)NC1CCCCC1 (configuration not stated)	?	i	i	?	i	?	nt	GALK inh confirm=9.4µM;GALK redox cs=3.8µM;HEK293 viability=i
COC(=O)c1ccc(-c2ccc(/C=N/N3C(=O)C4C5C=CC(CC5)C4C3=O)o2)cc1 (configuration not stated)	i	i	i	i	i	?	nt
O=C1C2C3C=CC(C4CC34)C2C(=O)N1/N=C/c1ccc(-c2ccc(F)cc2[N+](=O)[O-])o1 (configuration not stated)	i	i	i	i	i	i	nt
CC(=O)/C(N=Nc1ccc(C(=O)O)cc1)=C(\C)O	i	i	i	i	i	i	nt
COc1ccc(-c2csc(NC(=O)c3ccccc3F)n2)cc1	i	i	i	i	i	i	nt
CSc1nc(Sc2ccccc2)c2ccccc2n1	i	i	i	i	i	i	nt
O=c1c2ccccc2nc2c3ccccc3c(NCc3cccnc3)nn12	i	i	i	i	i	i	nt
CC1CCc2c(sc(NC(=O)C3c4ccccc4Oc4ccccc43)c2C#N)C1 (configuration not stated)	i	i	nt	i	i	i	nt
O=C(O)C/C(=C\c1ccc(N2CCOCC2)c([N+](=O)[O-])c1)c1nc2ccccc2s1	i	?	?	i	31.6µM	?	nt	Pol kappa inh-2=?
O=C(/C=C/c1ccco1)Nc1sc2c(c1C(=O)O)CCC2	i	?	i[11.6 µM]	?	79µM	i	?
O=C(O)CCN1CC2([N+](=O)[O-])C=CC(=O)C([N+](=O)[O-])(C1)C2CC(=O)c1ccccc1 (configuration not stated)	i	?	i[11.6 µM]	?	17.8µM	28.2µM	30.1	Pol kappa inh-2=16.8
Cc1ccc(S(=O)(=O)c2nc(-c3ccco3)oc2SC(C)C)cc1	i	i	i	?	89µM	i	?	Pol kappa inh-2=?
Cc1nc(N2CCOCC2)c2c(C(=O)N3CCN(c4cccc(C)c4C)CC3)c(C)oc2n1	i	i	nt	i	i	i	nt
O=C(N/N=C/c1ccc(O)cc1O)C1CC1	i	i	i	i	i	nt	nt
COc1ccc(/C=N/NC(=O)c2ccc(O)cc2O)cc1CSc1ccccn1	i	79µM	?	?	14µM	20µM	?
COc1ccc2oc(=O)c(C(=O)NCCc3c(C)[nH]c4c(Cl)cccc34)cc2c1	i	i	nt	i	i	i	nt
NC(=O)OC[C@H](O)COc1ccc(Cl)cc1	nt	i[19.4 µM]	nt	nt	nt	nt	nt
CNC(=S)N/N=C/c1ccc(-c2ccc(C(=O)O)cc2)o1	i	?	i[11.6 µM]	?	22.4µM	?	33.8
O=C1/C(=C/c2ccc(C(=O)O)cc2)CCC/C1=C\c1ccc(C(=O)O)cc1	i	i	i	?	8.9µM	i	30
CC1=CC(c2ccccc2)n2nc(N3C(=O)CCC3=O)nc2N1 (configuration not stated)	i	i	i	i	i	i	nt
Cc1c(C(=O)O)sc2nc3n(c(=O)c12)CCC3	i	?	i	11.2µM	7.94µM	17.8µM	60.1
CC(C)(C)OC(=O)NCCCCC1=CC2=CC(=O)C(C)(O)C(=O)C2=CO1 (configuration not stated)	i	79.4µM	?	50.1µM	20µM	nt	60.1
O=C(O)c1ccc(Cn2nnc3sc4c(c3c2=O)CCCC4)cc1	i	?	i[11.6 µM]	?	20µM	i	?
Cc1cc(C)c(NC(=O)CS(=O)CC(=O)Nc2ccc(N3CCOCC3)cc2)c(C)c1 (configuration not stated)	i	i	i	i	i	i	nt
SMILES	FEN1 inh	Pol kappa inh-1	WRN inhibitor	Pol iota inh	Pol eta inh-1	POLB inh	Pol eta inh-2	others
O=C1c2ccccc2C(=O)N1c1ccccc1	i	i	i	i	i	nt	nt
OC(c1ccc(F)c(F)c1)c1nc(-c2ccc3c(c2)OCO3)cs1 (configuration not stated)	nt	nt	i	nt	nt	nt	nt
COC(=O)C(C)N1C(=O)S/C(=C\c2ccc(-c3ccc(C(=O)O)cc3C)o2)C1=O (configuration not stated)	?	31.6µM	?	?	10µM	39.8µM	42.6
CCCCCNc1ncnc2c(C)[nH]nc12	nt	nt	i	nt	nt	nt	nt
COc1ccccc1C(=O)N/C(=C/c1ccco1)C(=O)Nc1cccc(C(=O)O)c1	?	45µM	?	?	20µM	?	76	Pol kappa inh-2=34
Cc1ccc([C@@H]2CC=C(C(=O)O)[C@H](c3ccc(C(C)(C)C)cc3)N2S(=O)(=O)c2ccc(C)cc2)cc1	i	i	i	?	89.1µM	nt	nt	Pol kappa inh-2=?
COc1cc(C(O)c2nc(-c3cccc(C(C)C)c3)cs2)ccc1F (configuration not stated)	nt	nt	i	nt	nt	nt	nt
COc1ccc(-n2c(NC(=O)c3ccco3)c(C#N)c3nc4ccccc4nc32)cc1	?	i	50µM	i	20µM	i	85	Pol kappa inh-2=67
O=Cc1cn(CCC(=O)O)nc1-c1cc2ccccc2o1	i	?	i	?	20µM	18µM	?	Pol kappa inh-2=21
CCOc1ccc(C(=O)NCC(c2ccc3c(c2)OCO3)N2CCN(c3ccc(F)cc3)CC2)cc1 (configuration not stated)	i	i	nt	i	i	i	nt
O=C1C=C(N2CCOCC2)c2cccc3cccc1c23	nt	nt	i	nt	i	nt	nt
